High-throughput results as filed in PubChem.
Pf growth 48h – P. falciparum growth inhibition at 48 hours (one generation). 5.9% of 310,000 active. P. falciparum luciferase growth in erythrocytes, 48 h. Potency, µM (top dose mostly 28.7 µM), inactives show at the top dose activity change, negative = inhibition, usual class: inhibitors; further: potency means the concentration at half of the fitted maximal effect; on the % scale 0 is the no-effect control and ±100 the full control effect
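Compounds are pin-transferred into medium, infected erythrocytes (2% hematocrit, 0.1% parasitemia final) are added, and plates sit one parasite generation at 37 C in 5% CO2. Detection reagent is then added and luminescence measured.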
AMA1-RON2 inh – disrupts binding of P. falciparum AMA1 to RON2 | AlphaScreen AMA1-biotinylated RON2 peptide binding | Potency, µM (top dose mostly 58.2 µM), for the others: at the top dose activity change, negative = inhibition, usual class: inhibitors | 0.2% of 360,000 active | AID 720542;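 further: potency means the concentration at half of the fitted maximal effect; 0% = vehicle wells and -100% = peptide control; nearly all actives have a fitted effect of over 45% in size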
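AMA1 (3D7) with his tag at 25 nM final met compounds first, then biotinylated RON2 peptide at 25 nM; detection used donor plus acceptor beads, 10 µg/mL apiece, read by AlphaScreen after 30 min at room temperature.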
CHX counter – counter-screen for Shiga toxin inhibitors: cycloheximide protein synthesis inhibition; cell reporter, cycloheximide protein synthesis inhibition counterscreen; max response, %; 12% of 300,000 active; in the data active means max response mostly above about 13%, no sharp cut-off; inactive means mostly below about 14%; further: read at 38.3 µM for the half of the compounds with a filed dose; 0% is about no effect
Shiga inhibitor – Shiga toxin inhibition; AID 2315; Vero cells, Shiga toxin protein synthesis inhibition reporter; inhibition, % at 38.7 µM; 9.2% of 290,000 active; in the data active means inhibition mostly above about 28%, no sharp cut-off; inactive means mostly below about 43%; further: 0% is about no effect
Pf growth 96h – inhibits malaria parasite growth, 96 h. P. falciparum luciferase reporter growth, 96 h. Potency, µM (titrated, usually from 28.7 µM), inactives show at the highest dose activity change, negative = inhibition, usual class: inhibitors. 6.9% of 320,000 active; further: potency means the concentration at half of the fitted maximal effect; on the % scale 0 is the no-effect control and ±100 the full control effect
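Delayed-death screen, second-generation endpoint: infected erythrocytes, 2% hematocrit, 0.05% parasitemia final; 96 hours at 37 C, 5% CO2; luciferase detection reagent; luminescence decrease equals reduced growth.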
SARS PLP yeast – SARS-CoV PLP inhibition in yeast. S. cerevisiae expressing SARS-CoV PLpro, growth rescue. Potency, µM (doses to about 32.9 µM), for the others: top-dose activity, positive = growth rescue, usual class: activators. 0.19% of 330,000 active. AID 485353; calls by dose curve; further: potency means the concentration at half of the fitted maximal effect; 0% is about no effect; nearly all actives have a fitted effect of over 55% in size
Active calls of the source: *; [ ] = another dose, or the depositor's remark. Only some compounds are listed: those with a hit (about 19% of all), similar ones and a draw of the others. Unless noted, the call rests on the fitted dose curve; in most records, active means well fitted curve in the direction sought with a large enough effect; inconclusive means small, poorly fitted or top-dose-only effect, or another doubt; inactive means no such curve, though single readings can be large; an effect the other way counts as inactive or inconclusive.

Screening Cc1cnc(NC(=O)c2cc3c(C)nn(-c4ccccc4)c3s2)s1 returned Pf growth 48h 6.6µM*, AMA1-RON2 inh 24%, CHX counter 8, Shiga inhibitor 12, Pf growth 96h inconclusive and SARS PLP yeast -5%.
COc1ccc(/C=N/Nc2cc(C)nc(N3CCOCC3)n2)cc1OC was read as Pf growth 48h 21%, AMA1-RON2 inh -18%, CHX counter 10, Shiga inhibitor 40, Pf growth 96h inconclusive and SARS PLP yeast -1%.
`CC(=O)CCc1c(C)c2cc(C)ccc2[nH]c1=O` gave Pf growth 48h 6%, AMA1-RON2 inh 5%, CHX counter 33*, Shiga inhibitor 48, Pf growth 96h -23% and SARS PLP yeast -3%.
Screening COc1ccc(-c2[nH]ncc2Oc2ccccc2OC)c(O)c1 returned Pf growth 48h inconclusive, AMA1-RON2 inh 11%, CHX counter -1, Shiga inhibitor -5, Pf growth 96h -13% and SARS PLP yeast -20%.
For O=C(NC1CCCC1)c1cc2c(=O)n3ccccc3nc2s1 the results were Pf growth 48h 41%, AMA1-RON2 inh 1%, Pf growth 96h 4% and SARS PLP yeast 0%.
Screening CC[C@@H](C)[C@H](CN[C@H](CNC)C(C)C)NC[C@@H](C)c1ccc(CC(C)C)cc1 returned Pf growth 48h inconclusive, AMA1-RON2 inh 117%, CHX counter -8, Shiga inhibitor -10, Pf growth 96h inconclusive and SARS PLP yeast 0%.
Screening COc1ccc(OC)c(NC(=O)c2ccc(NS(=O)(=O)c3c(C)noc3C)cc2)c1 returned Pf growth 48h -17%, AMA1-RON2 inh inconclusive, CHX counter -4, Shiga inhibitor -8, Pf growth 96h inconclusive and SARS PLP yeast 1%.
For CCCCCC1CC(CC#CCN2CCOCC2)C(=O)O1 (centres undefined) the results were Pf growth 48h 12%, AMA1-RON2 inh -15%, CHX counter -2, Shiga inhibitor 14, Pf growth 96h 12% and SARS PLP yeast -19%.
`CCOc1cc2[nH]c(=S)n(CCC(=O)NC3CCCCC3)c(=O)c2cc1OCC` gave AMA1-RON2 inh 94%.
CC(C)(C)c1cc(NC(=O)CSc2nncs2)n(-c2ccccc2)n1 was read as Pf growth 48h 1%, AMA1-RON2 inh 0%, CHX counter -2, Shiga inhibitor -9, Pf growth 96h 42% and SARS PLP yeast -21%.
For O=C(Nc1nc2c(s1)CCc1ccccc1-2)c1cccs1 the results were Pf growth 48h inconclusive, AMA1-RON2 inh 13%, CHX counter 41*, Shiga inhibitor 94*, Pf growth 96h inconclusive and SARS PLP yeast -5%.
CCOC(=O)c1cn2cccnc2n1 was read as AMA1-RON2 inh -9%, CHX counter -3, Shiga inhibitor -11, Pf growth 96h 5% and SARS PLP yeast 3%.
Screening Cc1ccc(CN2C(=O)c3ccccc3Sc3ccc(C(=O)NCCCN4CCOCC4)cc32)cc1 returned Pf growth 48h 12µM*, AMA1-RON2 inh 5%, CHX counter 2, Shiga inhibitor -17, Pf growth 96h 44% and SARS PLP yeast 23%.
CCC(=O)Nc1ccc2c(c1)C(=O)c1ccccc1C2=O was read as Pf growth 48h 342%, AMA1-RON2 inh -18%, CHX counter 36*, Shiga inhibitor 76*, Pf growth 96h 256% and SARS PLP yeast -29%.
`O=C(/C=C/c1cccs1)N1CCC2(CC1)Oc1ccc(Cl)cc1C(=O)C21CC(c2ccccc2)=NO1` (centres undefined) gave Pf growth 48h 13µM*, AMA1-RON2 inh inconclusive, CHX counter -2, Shiga inhibitor 7, Pf growth 96h inconclusive and SARS PLP yeast 0%.
Screening COc1nc(Nc2ccccc2F)nc(OC)n1 returned Pf growth 48h 19%, AMA1-RON2 inh 11%, CHX counter 12*, Shiga inhibitor 21, Pf growth 96h 11% and SARS PLP yeast 2%.
COC(=O)c1sc2nc3c(cc2c1N)COC(C)(C)C3 was read as Pf growth 48h 173%, AMA1-RON2 inh 0%, CHX counter 80*, Shiga inhibitor 198*, Pf growth 96h 22% and SARS PLP yeast -3%.
Screening COc1ccc(-c2cc3c(=O)n(CC(=O)NCCN4CCCC4)nc(C)n3n2)cc1 returned Pf growth 48h 16%, AMA1-RON2 inh 10%, CHX counter 13, Shiga inhibitor -1, Pf growth 96h inconclusive and SARS PLP yeast -3%.
Screening O=C(NCc1ccco1)c1ccc2ccccc2c1 returned Pf growth 48h 36%, AMA1-RON2 inh 3%, CHX counter 36*, Shiga inhibitor 79*, Pf growth 96h 84% and SARS PLP yeast -21%.
For O=C(Nc1cccnc1Cl)c1cc([N+](=O)[O-])ccc1Cl the results were Pf growth 48h -23%, AMA1-RON2 inh 14%, CHX counter 18, Shiga inhibitor 21, Pf growth 96h inconclusive and SARS PLP yeast 5%.
For CC(=O)NC(CCS(C)(=O)=O)C(=O)Nc1ccc(F)cc1Cl (centres undefined) the results were Pf growth 48h inconclusive, AMA1-RON2 inh 3%, CHX counter -2, Shiga inhibitor -11, Pf growth 96h 0% and SARS PLP yeast -2%.
For COc1ccc(OC)c(-c2nnc3n2N=C(c2ccc(OC)c(OC)c2)CS3)c1 the results were Pf growth 48h 5.9µM*, CHX counter -8, Shiga inhibitor 8, Pf growth 96h 3.3µM* and SARS PLP yeast 3%.
Screening O=C(COC(=O)CN1C(=O)C(=O)c2ccccc21)OCN1C(=O)c2ccccc2C1=O returned Pf growth 48h 9%, AMA1-RON2 inh 12%, CHX counter -2, Shiga inhibitor -4, Pf growth 96h -4% and SARS PLP yeast 18%.
C/C(N)=C(/C#N)C(=O)COC(=O)CCCNC(=O)c1ccc(Cl)cc1 was read as Pf growth 48h -1%, AMA1-RON2 inh -8%, CHX counter 4, Shiga inhibitor -2, Pf growth 96h inconclusive and SARS PLP yeast 1%.
CCCCCCN(C(=O)CCCCCN1C(=O)NC(c2ccc(-c3ccccc3)cc2)C(C(=O)OCc2ccccc2)=C1C)C(C(=O)NCCCC)c1ccc(-c2ccccc2)cc1 (centres undefined) was read as Pf growth 48h 0.83µM*, CHX counter -6, Shiga inhibitor -5, Pf growth 96h 0.26µM* and SARS PLP yeast -3%.
CN1CCN(c2ccc(Cl)cc2NC(=O)c2ccc(S(=O)(=O)N(C)C)cc2)CC1 was read as AMA1-RON2 inh -4%, CHX counter 5, Shiga inhibitor -11, Pf growth 96h 3.3µM* and SARS PLP yeast 7%.
For O=S(=O)(c1ccc(Br)c2nsnc12)N1CCOCC1 the results were Pf growth 48h -17%, AMA1-RON2 inh 2%, CHX counter -5, Shiga inhibitor -18, Pf growth 96h 9.3µM* and SARS PLP yeast 0%.
